According to PubChem BioAssay:

These compounds were tested on Human papillomavirus type 1a protein E7 (residues 44-93) (assay: small molecules binding HPV E7 44-93 – biochemical, small-molecule microarray, residues 44-93, 635 nm fluorescence, primary screen (AID 1108;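 also: E7 fragment applied at 1 µg/mL in TBST for 1 h at 4 C; score combines spot fluorescence with its signal to noise ratio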)). Details: fluorescence 635 nm, higher = more signal.

Row | Structure (SMILES) | composite z-score
1 | CCN1C(C)=C(C(=O)OC)[C@@H](c2ccccc2)N2C(=O)[C@@]3(C(=O)OC)O[C@@]12[C@@H]1C(=O)N(C)C(=O)[C@@H]13 | -0.592
2 | CO[C@H]1COC(=O)[C@H](C)NC(=O)CC=C[C@@H](C)[C@H](NS(=O)(=O)c2ccc(C)cc2)COC(=O)CC=C[C@@H]1C | -0.9
3 | Cc1ccc(S(=O)(=O)N[C@H]2COC(=O)CC=C[C@H](C)COC(=O)N[C@@H](C)C(=O)CC=C[C@@H]2C)cc1 | -0.417
4 | CN1C2C=C(c3ccc(CO)cc3)C(C3C(=O)N(C(N)=O)C(=O)C32)C1c1cccs1 (stereo unspecified) | -0.232
5 | CCCC=C(CCC)[C@@H](NS(=O)(=O)c1ccc(C(F)(F)F)cc1)c1ccc(-c2ccccc2)cc1 | 1.32
6 | CO[C@H]1COC(=O)[C@@H](C)NC(=O)CC=C[C@@H](C)[C@H](OC)COC(=O)CC=C[C@@H]1C | -0.0307
7 | C=CCC(OC(C)=O)[C@@H]1[C@@H](N(Cc2cc3ccccc3o2)C(=O)Cc2ccc(F)cc2)c2cc(OCCCO)ccc2N1C(=O)c1ccc(-c2ccccc2)cc1 (stereo partly specified) | -0.524
8 | Cc1ccc(N2C(=O)c3ccccc3[C@@H](C(=O)NCc3ccccc3)[C@@H]2c2ccc(CO)cc2)nc1 | -0.752
9 | CCCC[C@@H]1C[C@H]1[C@@H](NC(=O)c1ccccc1)c1ccccc1C(F)(F)F | 1.38
10 | CN1C(=O)C2C=CC(C(O)c3ccc(N(C)C)cc3)N(Nc3ccc([N+](=O)[O-])cc3[N+](=O)[O-])C2C1=O (stereo unspecified) | 0.501
11 | O=C1C2C=CC(C(O)C#Cc3ccccc3)N(Nc3ccccc3)C2C(=O)N1c1ccccc1 (stereo unspecified) | -0.369
12 | Cc1ccc(S[C@]2(C(=O)NCCN3CCOCC3)CC(=O)N(C3Cc4ccccc4C3)[C@@H]2c2ccc(CO)cc2I)cc1 | 0.0913
13 | O=C1O[C@@H](c2ccccc2)[C@@H](c2ccccc2)N2[C@@H](c3ccc(O)cc3)[C@]3(C(=O)Nc4ccccc43)[C@@H](C(=O)N3CCN(c4ncccn4)CC3)[C@H]12 | 0.746
14 | C=CC[C@]1(C(=O)NCC(O)CO)N=C(c2ccc(OCCCO)cc2)O[C@H]1c1ccccc1 (stereo partly specified) | -0.72
15 | CC[C@@H]1C=C(C(=O)O)[C@H](c2ccccc2)N1S(=O)(=O)c1ccc([N+](=O)[O-])cc1 | 0.672
16 | CN1CCC(CCCO)=CC1C1CC1 (stereo unspecified) | -0.416
17 | C=CC[C@]1(C(=O)N2CCCCC2)N=C(c2ccc(OCCCO)cc2)O[C@H]1c1ccccc1N=[N+]=[N-] | 0.796
18 | COc1cccc([C@@H]2[C@@H](C)CC[C@H]3C(=O)N4[C@H](c5cccc(OC)c5)[C@@H](C)CC[C@H]4C(=O)N23)c1 | 0.27
19 | COCCOC(=O)N1C(=O)[C@@]2(c3cc(C#CC4=CCCCC4)ccc31)[C@H](c1ccc(O)cc1)N1[C@H](c3ccccc3)[C@H](c3ccccc3)OC(=O)[C@H]1[C@@H]2C(=O)N1CCCCCCC1 | 1.29
20 | C=CCC(OC(C)=O)[C@@H]1[C@@H](N(Cc2cccc3ccccc23)C(=O)c2ccc(C)cc2)c2cc(OCCCO)ccc2N1C(=O)c1ccc(-c2ccccc2)cc1 (stereo partly specified) | 0.479
21 | C=CCN1C(=O)[C@]2(O[C@H](CCn3cc(CCO)nn3)[C@@H]([Si](C)(C)c3ccc(OC)cc3)[C@@H]2C)c2cc(NC(=O)c3ccc(OC)cc3)ccc21 | 1.09
22 | CC(=O)NCCCC[C@@H]1NC(=O)[C@@H]2C[C@H](C(=O)NCCCCCCN(C)C)[C@H](c3ccc(O)cc3)N2C1=O | -0.0336
23 | CO[C@@H]1COC(=O)[C@H](COCc2ccccc2)NC(=O)CC=C[C@@H](C)[C@H](OC)COC(=O)[C@H](COCc2ccccc2)NC(=O)CC=C[C@H]1C | -0.417
24 | COCCOC(=O)N1C(=O)[C@@]2(c3ccccc31)[C@H](C(=O)N1CCc3cc(OC)c(OC)cc3C1)[C@H]1C(=O)O[C@H](c3ccccc3)[C@H](c3ccccc3)N1[C@@H]2c1ccccc1OCCO | 0.583
25 | C=C(CCCC)/C(=C/C[C@@H](OC(=O)c1ccncc1)c1cccc(OCCO)c1)c1cc(C(=O)OC)ccc1OC | -0.414
26 | C#CCCCON=C1C[C@@H](O)[C@@H](O)[C@@H]2[C@@H]3C(=O)N(Cc4ccc5c(c4)OCO5)C(=O)[C@@H]3CC[C@@H]12 | 0.449
